Measurements from PubChem BioAssay (Tox21).
Inconclusive results are not listed. A call without a number means that no potency is given here. Active and inactive are the calls of the source. Unless noted, the call rests on the fitted dose curve; in most records, active means well fitted curve in the direction sought with a large enough effect in the repeat runs; inconclusive means weak or mixed curves; inactive means no such curve, though single readings can be large; an effect the other way counts as inactive or inconclusive.

Tested on: not listed separately
Test: qHTS assay to identify small molecule antagonists of the retinoid-related orphan receptor gamma (ROR-gamma) signaling pathway - cell viability counter screen (AID 1159520); further: nearly all actives have a fitted effect of over 50% in size
Conditions: Tet-on RORgamma CHO cells viability, ATP luminescence, 16 h; series mostly up to 92.4 µM
How it was run: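 Tet-on ROR gamma CHO cells were given compounds for 2 hr, then doxycycline hyclate at 1 uM final, and incubated 16 hr at 37 C. Viability was measured as ATP content by CellTiter-Glo luminescence.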
Potency means the concentration at half of the fitted maximal effect.

| Structure (SMILES) | Potency | activity, negative = cytotoxicity |
| --- | --- | --- |
| ClCCCN1CCN(c2cccc(Cl)c2)CC1 | inactive | – |
| C[C@]12CC[C@H]3[C@@H](CC=C4C[C@@H](O)CC[C@@]43C)[C@@H]1CC[C@@H]2O | inactive | – |
| CCCCC(=O)Cl | inactive | – |
| CCCCCCI | inactive | – |
| CC(C)[N+](=O)[O-] | inactive | – |
| OC(c1ccccc1)(c1ccccc1)C1CCNCC1 | inactive | – |
| CC(Cl)(Cl)[N+](=O)[O-] | inactive | – |
| C=C(C)CN(CC)c1c([N+](=O)[O-])cc(C(F)(F)F)cc1[N+](=O)[O-] | inactive | – |
| CN1CCN(C(=O)O[C@H]2c3nccnc3C(=O)N2c2ccc(Cl)cn2)CC1 | inactive | – |
| CCCCCCBr | inactive | – |
| NC(=S)C(N)=S | inactive | – |
| Cc1ncc2n1-c1ccc(Cl)cc1C(c1ccccc1F)=NC2 | inactive | – |
| COc1cccc(C(=O)NN(C(=O)c2cc(C)cc(C)c2)C(C)(C)C)c1C | inactive | – |
| O=C1c2ccccc2C(=O)c2ccccc21 | – | -0.509% [at 19 µM] (inactive) |
| Cc1ncc(CNC(=O)N(CCCl)N=O)c(N)n1 | inactive | – |
| C[N+](C)=CCl | inactive | – |
| COc1cc(OC)nc(Oc2cccc(Oc3nc(OC)cc(OC)n3)c2C(=O)O)n1 | inactive | – |
| CNC(=O)Oc1ccccc1C1OCCO1 | inactive | – |
| O=[N+]([O-])c1cccc2cccnc12 | inactive | – |

| Structure (SMILES) | Potency | activity, negative = cytotoxicity |
| --- | --- | --- |
| Cc1cc(C)nc(Nc2ccccc2)n1 | inactive | – |
| OCCBr | inactive | – |
| O=C(Nc1ccccc1)c1ccccc1I | inactive | – |
| CC(C)(C)NCC(O)c1cc(Cl)c(N)c(Cl)c1 (configuration not stated) | inactive | – |
| CC(N)=S | inactive | – |
| O=[N+]([O-])c1ccc2c3c(cccc13)CC2 | inactive | – |
| CCOP(=O)(OCC)OP(=O)(OCC)OCC | inactive | – |
| CCC(=O)C(CCN(C)C)(c1ccccc1)c1ccccc1 | inactive | – |
| C[C@@H]1CN(C2CCC(C#N)(c3ccc(F)cc3)CC2)CC[C@]1(C(=O)O)c1ccccc1 (some centres not stated) | inactive | – |
| N#CC(CCc1ccc(Cl)cc1)(Cn1cncn1)c1ccccc1 (configuration not stated) | 54.5 µM (active) | – |
| ClC(Cl)C(Cl)Cl | inactive | – |
| CC1(C(=O)Nc2ccc(O)c(Cl)c2Cl)CCCCC1 | inactive | – |
| CC1CCC(=O)O1 (configuration not stated) | inactive | – |
| C=CCC1=C(C)[C@@H](OC(=O)[C@@H]2[C@@H](C=C(C)C)C2(C)C)CC1=O | 54.5 µM (active) | – |
| CS(=O)(=O)c1cc(C(F)(F)F)ccc1C(=O)c1cnoc1C1CC1 | inactive | – |
| COc1cc2c(cc1OC)[C@@]13CCN4CC5=CCO[C@H]6CC(=O)N2[C@H]1[C@H]6[C@H]5C[C@H]43 | inactive | – |
| CNC(=O)Oc1ccc(N(C)C)c(C)c1 | inactive | – |
| NC(=O)O | inactive | – |

Molecular target: Nuclear receptor ROR-gamma (Homo sapiens) (UniProt P51449)
Test: qHTS assay to identify small molecule antagonists of the retinoid-related orphan receptor gamma (ROR-gamma) signaling pathway (AID 1159521; further: nearly all actives have a fitted effect of over 50% in size;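 on activity change, negative = inhibition: CHO cells with doxycycline inducible ROR-gamma driving an RORE luciferase reporter; top concentration of the series differs between compounds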)
Conditions: Tet-on RORgamma CHO cells, RORE-luciferase, 16 h; series mostly up to 92.4 µM
How it was run: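 Readout: ONE-Glo luciferase luminescence, 30 min at room temperature. System: Tet-on RORγ CHO, RORE-LUC. Sequence: compound 2 h, doxycycline 1 uM final, 16 h at 37 C.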

| Structure (SMILES) | Potency | activity change, negative = inhibition |
| --- | --- | --- |
| ClCCCN1CCN(c2cccc(Cl)c2)CC1 | inactive | – |
| CCCCC(=O)Cl | inactive | – |
| CCCCCCI | inactive | – |
| C=C(C)CN(CC)c1c([N+](=O)[O-])cc(C(F)(F)F)cc1[N+](=O)[O-] | inactive | – |
| CN1CCN(C(=O)O[C@H]2c3nccnc3C(=O)N2c2ccc(Cl)cn2)CC1 | inactive | – |
| NC(=S)C(N)=S | inactive | – |
| Cc1ncc2n1-c1ccc(Cl)cc1C(c1ccccc1F)=NC2 | inactive | – |
| O=C1c2ccccc2C(=O)c2ccccc21 | – | 99.4% [at 19 µM] (inactive) |
| COc1cc(OC)nc(Oc2cccc(Oc3nc(OC)cc(OC)n3)c2C(=O)O)n1 | inactive | – |
| O=[N+]([O-])c1cccc2cccnc12 | inactive | – |
| OCCBr | inactive | – |
| O=C(Nc1ccccc1)c1ccccc1I | inactive | – |
| CC(N)=S | inactive | – |
| O=[N+]([O-])c1ccc2c3c(cccc13)CC2 | inactive | – |
| CCOP(=O)(OCC)OP(=O)(OCC)OCC | inactive | – |
| CCC(=O)C(CCN(C)C)(c1ccccc1)c1ccccc1 | inactive | – |
| C[C@@H]1CN(C2CCC(C#N)(c3ccc(F)cc3)CC2)CC[C@]1(C(=O)O)c1ccccc1 (some centres not stated) | inactive | – |
| N#CC(CCc1ccc(Cl)cc1)(Cn1cncn1)c1ccccc1 (configuration not stated) | 27.3 µM (active) | – |
| CC1(C(=O)Nc2ccc(O)c(Cl)c2Cl)CCCCC1 | inactive | – |
| CC1CCC(=O)O1 (configuration not stated) | inactive | – |
| C=CCC1=C(C)[C@@H](OC(=O)[C@@H]2[C@@H](C=C(C)C)C2(C)C)CC1=O | 27.3 µM (active) | – |
| CS(=O)(=O)c1cc(C(F)(F)F)ccc1C(=O)c1cnoc1C1CC1 | inactive | – |
| COc1cc2c(cc1OC)[C@@]13CCN4CC5=CCO[C@H]6CC(=O)N2[C@H]1[C@H]6[C@H]5C[C@H]43 | inactive | – |
| CNC(=O)Oc1ccc(N(C)C)c(C)c1 | inactive | – |
| NC(=O)O | inactive | – |

Tested on: not listed separately
Test: qHTS assay to identify small molecule agonists of the AP-1 signaling pathway - cell viability counter screen (AID 1159525; calls by dose curve; further: nearly all actives have a fitted effect of over 55% in size)
Conditions: ME-180 (cervical carcinoma) AP-1-bla cells viability, ATP luminescence, 5 h; series mostly up to 76.8 µM
How it was run: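 AP-1-bla ME-180 cells in Opti-MEM with 0.5% dialyzed FBS, compound exposure 5 h at 37 C in 15-point titration. Viability read in the same wells as ATP content by CellTiter-Glo luminescence, normalised to tetra-n-octylammonium bromide and DMSO controls.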

| Structure (SMILES) | Potency |
| --- | --- |
| ClCCCN1CCN(c2cccc(Cl)c2)CC1 | inactive |
| C[C@]12CC[C@H]3[C@@H](CC=C4C[C@@H](O)CC[C@@]43C)[C@@H]1CC[C@@H]2O | inactive |
| CCCCC(=O)Cl | inactive |
| CCCCCCI | inactive |
| CC(C)[N+](=O)[O-] | inactive |
| OC(c1ccccc1)(c1ccccc1)C1CCNCC1 | inactive |
| CC(Cl)(Cl)[N+](=O)[O-] | inactive |
| C=C(C)CN(CC)c1c([N+](=O)[O-])cc(C(F)(F)F)cc1[N+](=O)[O-] | inactive |
| CN1CCN(C(=O)O[C@H]2c3nccnc3C(=O)N2c2ccc(Cl)cn2)CC1 | inactive |
| CCCCCCBr | inactive |
| NC(=S)C(N)=S | inactive |
| Cc1ncc2n1-c1ccc(Cl)cc1C(c1ccccc1F)=NC2 | inactive |
| COc1cccc(C(=O)NN(C(=O)c2cc(C)cc(C)c2)C(C)(C)C)c1C | inactive |
| Cc1ncc(CNC(=O)N(CCCl)N=O)c(N)n1 | inactive |
| C[N+](C)=CCl | inactive |
| COc1cc(OC)nc(Oc2cccc(Oc3nc(OC)cc(OC)n3)c2C(=O)O)n1 | inactive |
| CNC(=O)Oc1ccccc1C1OCCO1 | inactive |
| O=[N+]([O-])c1cccc2cccnc12 | inactive |

| Structure (SMILES) | Potency |
| --- | --- |
| Cc1cc(C)nc(Nc2ccccc2)n1 | inactive |
| OCCBr | inactive |
| O=C(Nc1ccccc1)c1ccccc1I | inactive |
| CC(C)(C)NCC(O)c1cc(Cl)c(N)c(Cl)c1 (configuration not stated) | inactive |
| CC(N)=S | inactive |
| O=[N+]([O-])c1ccc2c3c(cccc13)CC2 | inactive |
| CCOP(=O)(OCC)OP(=O)(OCC)OCC | inactive |
| CCC(=O)C(CCN(C)C)(c1ccccc1)c1ccccc1 | inactive |
| C[C@@H]1CN(C2CCC(C#N)(c3ccc(F)cc3)CC2)CC[C@]1(C(=O)O)c1ccccc1 (some centres not stated) | inactive |
| N#CC(CCc1ccc(Cl)cc1)(Cn1cncn1)c1ccccc1 (configuration not stated) | 54.9 µM (active) |
| ClC(Cl)C(Cl)Cl | inactive |
| CC1CCC(=O)O1 (configuration not stated) | inactive |
| C=CCC1=C(C)[C@@H](OC(=O)[C@@H]2[C@@H](C=C(C)C)C2(C)C)CC1=O | 49 µM (active) |
| CS(=O)(=O)c1cc(C(F)(F)F)ccc1C(=O)c1cnoc1C1CC1 | inactive |
| COc1cc2c(cc1OC)[C@@]13CCN4CC5=CCO[C@H]6CC(=O)N2[C@H]1[C@H]6[C@H]5C[C@H]43 | inactive |
| CNC(=O)Oc1ccc(N(C)C)c(C)c1 | inactive |
| NC(=O)O | inactive |
